Only some compounds are listed: those with a hit (about 7.2% of all), similar ones and a draw of the others.
Bfl-1 A1 inh = inhibitors of the anti-apoptotic protein A1, read as caspase activation. caspase activation, % (concentration not given with the values). 330,000 compounds, 0.066% hits. MEF A1-2A-BIM cells, Caspase-Glo 3/7 luminescence, 3 h; percent of clofoctol response, vehicle zero. AID 2462;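 active = over half of replicate activation scores above 10%, or exactly half above 10 with the replicate mean above 10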
Efflux pump mplx = inhibitors of Candida antifungal efflux pumps expressed in yeast; inhibition, % at 10 µM; 330,000 compounds, 0.44% hits; S. cerevisiae Candida pump triplex, Nile Red efflux;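 active = plate passing quality check with inhibition over a set limit, or well fluorescence over plate mean plus 4 SD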;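 note: Nile Red retained in pooled yeast measured as flow cytometry median fluorescence; higher means more Nile Red kept so more efflux inhibition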
SUMO Mot1 rescue = inhibitors of SUMOylation pathway: yeast Mot1-301 growth rescue; S. cerevisiae Mot1-301 growth rescue, ATP luminescence, 38.5C; percent above DMSO median, 100 means doubled; growth rescue, % at 18.8 µM; 320,000 compounds, 1% hits;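 active = every valid replicate shows activation above 250% relative to neutral control wells; inactive = the rest, any valid replicate at or below 250%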
AHR activator = human AHR activation | P35869 | AHR-responsive luciferase reporter cells, luminescence | activation, % at 5 µM | 320,000 compounds, 2.5% hits; in the data active = activation above about 47%
ALR H2O2 inh = blocks human ALR sulfhydryl oxidase activity; P55789; purified ALR, DTT oxidation, H2O2 HRP-luminol luminescence; inhibition, % (no concentration beside the values); 290,000 compounds, 3.8% hits;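 active = mean replicate inhibition above about 79%, with every replicate also reaching it, limit read from the data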
VLA-4 inh = inhibition in a human VLA-4 binding assay; P13612; VLA-4 expressing cells, ligand binding flow cytometry; inhibition, % (about 7 µM as worked out from the volumes in the protocol); 330,000 compounds, 0.2% hits; AID 2557; in the data active = inhibition above about 50%
VLA-4 allo CP = confirmation of allosteric modulators of human VLA-4 integrin. shares compounds with VLA-4 inh. U937 cells, HUTS-21 LIBS mAb binding, flow cytometry; LDV ligand present at threefold Kd. inhibition, % at 6.7 µM. 1,300 compounds, 2% hits. AID 2813; in the data active = inhibition above about 40%
Mot1 SUMO dose = yeast SUMO pathway inhibition in dose response. S. cerevisiae Mot1-301 galactose growth, ATP luminescence, 24 h; -100 = growth of slx-deleted rescue strain. growth activity, percent, % at 42 µM. shares compounds with SUMO Mot1 rescue. AID 493004. 2,300 tested, under 10 active;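 active = Signal drops as the depositor expects, and the fitted half-maximal dose is no more than ten times the top valid tested dose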;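 note: more negative values mean stronger growth rescue toward the control strain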
Yeast cmpd fluor = counter-screen for efflux pump inhibitors: compound fluorescence; shares compounds with Efflux pump mplx; S. cerevisiae AD/pABC3, flow cytometry; fluorescence ratio to DMSO, % at 10 µM; 1,700 compounds, 4% hits; AID 588517;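 active = fluorescence ratio to DMSO above its plate's cutoff, the plate mean ratio plus 5 SD, cut at about 210% in these data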;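 note: unstained yeast with no Nile Red so the signal is compound autofluorescence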
Mdr1 pump inh = inhibitors of Candida albicans Mdr1 efflux pump; shares compounds with Efflux pump mplx; S. cerevisiae AD/CaMDR1, Nile Red efflux, flow cytometry; inhibition, % at 10 µM; 1,700 compounds, 1% hits; in the data active = inhibition above about 26%;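 note: higher means more Nile Red retained so more efflux inhibition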
CaCdr2 efflux inh = inhibitors of Candida albicans Cdr2 efflux pump; shares compounds with Efflux pump mplx; 1,700 compounds, 4% hits; S. cerevisiae AD/CaCDR2, Nile Red retention, flow cytometry; Nile Red retention ratio vs DMSO, % at 10 µM; AID 588520; in the data active = Nile Red retention ratio vs DMSO above about 190%;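 note: higher ratio means more blocking of Cdr2 efflux of the dye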
CaCdr1 efflux inh = Candida Cdr1 efflux pump inhibition | shares compounds with Efflux pump mplx | S. cerevisiae AD/CaCDR1, Nile Red efflux, flow cytometry | inhibition, % at 10 µM | 1,700 compounds, 1% hits;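 active = inhibition above the screen-wide mean plus twice its standard deviation, cut at about 32% in these data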
Hits are given with their value; - = inactive; . = not tested or not shown; + = active, no number; ! = not confirmed by another sample.

SMILES	Bfl-1 A1 inh	Efflux pump mplx	SUMO Mot1 rescue	AHR activator	ALR H2O2 inh	VLA-4 inh	VLA-4 allo CP	others
COC(=O)C1C(OC(=O)c2ccccc2)CC2CCC1N2C (stereo not drawn)	-	-	-	-	-	-	-
C[N+]1(C)C2CCC1CC(OC(=O)c1ccccc1)C2 (stereo not drawn)	-	-	-	-	-	-	-
Cc1cc(/C=C2\C(=O)NC(=O)N(c3ccccc3F)C2=O)c(C)n1-c1cc(C(=O)O)cc(C(=O)O)c1	-	-	736.9	-	-	-	.	Mot1 SUMO dose=-
C[N+]1(C)[C@@H]2CC[C@H]1CC(OC(=O)C(CO)c1ccccc1)C2 (stereo partly drawn)	-	-	-	-	-	-	.
COc1ccc(-n2c(O)c(C=NCCN3CCN(C(C)=O)CC3)c(=O)[nH]c2=S)cc1	-	-	-	-	-	-	.
CN(C)CCCNCC(=O)Nc1ccc(Cl)cc1C(=O)c1ccccc1	-	-	-	-	-	-	.
COc1cc(C)cc(CN2CC=C(c3ccccc3)CC2)c1O	-	-	-	-	-	-	.
O=C1CN=C(c2ccc(Br)cc2)c2c(sc3c2CCCC3)N1CCN1CCCCC1	-	-	-	-	.	55.1	-
Nc1ncc2[nH]cnc2n1	-	-	-	-	-	52.6!	-
CC(=Nc1ccccc1N)c1c(O)n(C)c(=O)[nH]c1=O	-	-	-	-	-	-	.
CCOP(=O)(OCC)C(CC)N1CCOCC1 (stereo not drawn)	-	-	-	-	-	-	.
COCCNC(=O)Cn1cc(C(=O)c2ccccc2F)c2ccccc21	-	-	-	-	-	-	-
CCN1C[C@@]2(COC)C3[C@@H](OC)[C@H]4[C@@H]1[C@@]3(C1C[C@H]3[C@H](OC(=O)c5ccccc5)C1[C@]4(OC(C)=O)C[C@H]3OC)[C@@H](OC)C[C@H]2O (stereo partly drawn)	-	-	-	-	-	-	.
NCCc1ccc(OCc2ccccc2)c(OCc2ccccc2)c1	-	-	-	-	.	73.6	-
COC(=O)[C@@H]1[C@@H](C(=O)OC)C2(c3ccccc3-c3ccccc32)N(c2ccc(Cl)cc2)N1C#N	-	-	426.6	-	-	57.8	-	Mot1 SUMO dose=-
COC(=O)c1c(C)n(Cc2ccc3c(c2)OCO3)c2ccc(O)cc12	-	-	696.4	-	-	-	.	Mot1 SUMO dose=-
COc1ccc(C2SCC(=O)Nc3c2c(=O)[nH]n3C2CCCCC2)cc1 (stereo not drawn)	-	-	824.1	-	-	-	.	Mot1 SUMO dose=-
C=Cn1ccnc1P(=S)(c1ccccc1)c1nccn1C=C	-	-	-	-	-	-	.
CCOC(C(=O)OCCCN(CC)CC)(c1ccccc1)c1ccccc1	-	-	509.7	-	-	-	.	Mot1 SUMO dose=-
CN(C)C1(c2nnnn2-c2ccc(Cl)cc2)CCCCC1	-	-	737.0	-	-	-	.	Mot1 SUMO dose=-
O=c1ccc2cc3ccoc3c(O)c2o1	.	-	.	-	.	-	.
COC(=O)C[C@]1(C(=O)OC)CN(C#N)N(c2ccc(Cl)cc2)C12c1ccccc1-c1ccccc12	-	-	411.8	-	-	56.6	-
COCCOC(=O)c1c(C)oc2ccc(OC(=O)N(C)C)cc12	-	-	.	-	-	-	.
COc1ccc(-n2c(O)c(C(C)=NC3CC3)c(=O)[nH]c2=O)cc1	-	-	.	-	-	-	.
COC(=O)c1ccc(CN2CCN(Cc3ccccc3)CC2)cc1	-	-	-	-	-	-	.
SMILES	Bfl-1 A1 inh	Efflux pump mplx	SUMO Mot1 rescue	AHR activator	ALR H2O2 inh	VLA-4 inh	VLA-4 allo CP	others
CCC1C(c2ccccc2)NC(c2ccccc2)CC1(O)c1ccc(F)cc1 (stereo not drawn)	-	-	683.1	-	-	-	.	Mot1 SUMO dose=-
COc1cc(C)c(-c2nc(CN3C[C@@H]4C[C@@H](C3)c3cccc(=O)n3C4)c(C)o2)cc1C	-	-	-	-	-	-	.
COc1ccc(Oc2c(C)oc3cc(OC(=O)N(C)C)ccc3c2=O)cc1	-	-	524.0	-	-	-	.	Mot1 SUMO dose=-
Cc1cc(OCC(=O)NCc2ccc(S(N)(=O)=O)cc2)c2c3c(c(=O)oc2c1)CCC3	-	-	-	-	-	53.1	-
CCN(CC)CCCOC(=O)C(OC(C)C)(c1ccccc1)c1ccccc1	-	-	-	-	.	-	.
OCCN1C2CCC1CC(O)(c1ccc(F)cc1)C2 (stereo not drawn)	-	-	-	-	-	-	.
CCCCOP(=O)(CN1CCOCC1)OCCCC	-	-	-	-	.	90.9	-
C[N+](C)(C)CC(=O)Nc1ccc(Cl)cc1C(=O)c1ccccc1	-	-	415.4	-	-	-	.	Mot1 SUMO dose=-
Cc1nn(Cc2ccccc2)c(Cl)c1C(=O)OCC(=O)NCC1CCCO1 (stereo not drawn)	-	-	-	-	-	-	.
CC(Cc1ccccc1)NCCC(=O)NC(C)Cc1ccccc1 (stereo not drawn)	-	-	-	-	-	-	.
COc1ccc2c3c1OC1C(=O)CC[C@@]4(O)[C@@H](C2)N(C)CC[C@]314 (stereo partly drawn)	.	-	.	-	.	-	.
OCC[n+]1c2ccccc2nc2ccc(N3CCOCC3)cc21	-	-	-	-	-	-	.
CC1(C)C2([N+](=O)[O-])CN3CN(C2)CC1([N+](=O)[O-])C3	-	-	-	-	-	-	.
Cc1ccc(-c2cc(-c3ccc(C)cc3)[n+](-c3ccccc3)c(-c3ccc(C)cc3)c2)cc1	-	34.4	-	-	.	53.7	-	Yeast cmpd fluor=-;Mdr1 pump inh=-;CaCdr2 efflux inh=+;CaCdr1 efflux inh=-
Cc1ccc(C2SCC(=O)Nc3c2c(=O)[nH]n3C2CCOC(C)(C)C2)cc1 (stereo not drawn)	-	-	-	-	-	-	.

Bioassay records: PubChem, several laboratories
